From PubChem BioAssay AID624494 (National Center for Advancing Translational Sciences (NCATS), 2012)
Active and inactive are the calls of the source.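 The calls were made as follows: active = D2 binding constant Ki of 1000 nM or lower when displacing the radioligand; inactive = the rest.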

target: D(2) dopamine receptor (Homo sapiens) (UniProt P14416); assay: HTS Assay for Allosteric Antagonists of the Human D2 Dopamine Receptor: SAR in D2 Binding Assay; conditions: D2 radioligand binding, methylspiperone displacement
Sequence (P14416 whole entry, looked up): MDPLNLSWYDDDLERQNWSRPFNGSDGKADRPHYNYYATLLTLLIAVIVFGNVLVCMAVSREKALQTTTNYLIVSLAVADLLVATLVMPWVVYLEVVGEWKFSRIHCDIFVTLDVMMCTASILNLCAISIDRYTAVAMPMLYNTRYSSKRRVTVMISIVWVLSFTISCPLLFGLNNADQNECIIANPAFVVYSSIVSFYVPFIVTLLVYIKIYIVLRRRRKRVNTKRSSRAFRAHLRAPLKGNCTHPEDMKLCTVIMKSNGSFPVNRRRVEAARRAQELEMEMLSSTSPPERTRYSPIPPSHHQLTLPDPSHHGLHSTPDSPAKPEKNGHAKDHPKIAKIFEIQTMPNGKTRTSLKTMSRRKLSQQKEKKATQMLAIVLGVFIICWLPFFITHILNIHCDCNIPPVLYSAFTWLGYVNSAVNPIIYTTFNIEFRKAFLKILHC
Text: Dopamine receptors (DARs) are involved in the etiology and/or therapy of a number of neuropsychiatric and endocrine disorders. For instance, all receptor-based antiparkinsonian drugs work via stimulating the D2 DAR subtype whereas all FDA-approved antipsychotic agents are antagonists of this receptor. […] There are three different types of allosteric modulators that we are seeking, two of which will stimulate or augment receptor signaling, allosteric agonists and potentiators, while the third, allosteric antagonists, will attenuate receptor signaling. The present primary screening assay measures compound antagonism after an EC80 addition of dopamine by tracking calcium flux in a […], inducible Hek293 Trex D2 cell line. This assay measures activity of the leads in the D2 radioligand binding assay. NIH Chemical Genomics Center [NCGC] NIH Molecular Libraries Probe Centers Network [MLPCN] MLPCN Grant: NS0676421 Assay Submitter (PI): David Sibley
Radioligand displacement assay will be done to determine if the lead compounds are allosteric or orthosteric in nature, for interaction with the D2 receptor. Compounds will be evaluated for their ability to displace binding of methylspiperone.

Row | Compound | Ki
1 | CN1C(=O)c2ccccc2[S@](=O)c2ccc(C(=O)NCCc3cccs3)cc21 | 100 nM (active)
